Hit rate of the full screen: of about 52,000 compounds, about 4,300 (8.3%) were called active. Many of the other results were omitted from the sample, so actives are more common in it than they were. Unmarked numbers belong to inactive results. No stated cut-off is given here; in the data, active means survival mostly below about 52% (no sharp cut-off); inactive means mostly above about 56%.
system: DeltatarO mutant; assay: S. aureus survival, RN4220 and DeltatarO strains – OD600, teichoic acid synthesis inhibitors, primary screen (AID 463173); conditions: S. aureus RN4220 wild type/DeltatarO growth, OD600, 18 h, hits give low values, screened at 18.75 µg/mL (by protocol)

| Structure (SMILES) | survival |
| --- | --- |
| CC1CCc2nc3ncn(Cc4ccccc4C#N)c(=O)c3cc2C1 (configuration not stated) | 81% |
| COC(=O)c1ccccc1NC(=O)CSc1nc2sc3c(c2c(=O)[nH]1)CCCC3 | 61% |
| Cc1nnc(SCc2ccccc2Cl)c2cc3occc3n12 | 74% |
| O=C(NCc1cccc(Br)c1)c1cccn1-c1nnc(N2CCCCC2)s1 | 78% |
| CCOc1ccc(C(=O)Nc2ccc(C(=O)OCc3cc(=O)n4c(C)csc4n3)cc2)cc1 | 88% |
| O=C(NCc1cccc(F)c1)c1ccc(-n2cnc3cccnc32)cc1 | 97% |
| CCNC(=O)c1cnc2c(-c3ccccc3)c(C)nn2c1C | 8% (active) |
| CC(C)CCNC(=O)CCC(=O)N1Cc2ccccc2Oc2ncccc21 | 55% |
| COc1ccc(OC)c(NC(=O)c2ccc3c(Cl)c4c(nc3c2)CCCC4)c1 | 82% |
| COc1cc(OC)cc(-c2nc(-c3ccc4c(c3)[nH]c(=O)n4C)no2)c1 | 94% |
| CCOc1ccc(NC(=O)c2cc3c(n(-c4ccc(OC)cc4)c2=O)CC(C)(C)CC3=O)cc1 | 60% |
| Cc1ccc(NC(=O)c2ccccc2Br)c(C(=O)c2ccccc2)c1 | 26% (active) |
| O=S1(=O)CCC(NNC(=S)Nc2ccccc2)C1 (configuration not stated) | 100% |
| O=C(NC(CO)C(=O)O)c1ccncc1 (configuration not stated) | 94% |
| CCOCCCn1c(=N)c(S(=O)(=O)c2ccccc2)cc2c(=O)n3cc(C)ccc3nc21 | 88% |
| O=C(Nc1ccc(F)c(Cl)c1)N1CCC2(CC1)Oc1ccccc1C(=O)N2Cc1ccccc1F | 55% |
| Cc1ccc2c(c1)cc1c(=O)n(CC(=O)NCc3ccco3)nc(C)n12 | 84% |
| COc1cc(NC(=O)CCCN2C(=O)CCn3nc(-c4cn(C)c5ccccc45)cc32)cc(OC)c1 | 126% |
| Cc1ccc(Cn2cccc2C2=NC(C)(C)CO2)cc1 | 45% (active) |
| Cc1cccc(N(C)S(=O)(=O)c2nnc(NC(=O)C(C)Oc3ccccc3)s2)c1 (configuration not stated) | 54% |
| CC1=C(C(=O)Nc2ccc(C)cc2C)C(c2ccc[nH]2)n2ncnc2N1 (configuration not stated) | 89% |
| O=C(c1ccccc1Cl)n1cc(Cl)cn1 | 95% |
| CCN(CC)c1cc(C)nc2nc(-c3ccc(C)cc3)nn12 | 43% (active) |

| Structure (SMILES) | survival |
| --- | --- |
| Cc1cccc(NC(=O)Cn2c(SCC(=O)NCc3ccccc3)nc3ccccc32)c1C | 119% |
| Cc1c(CNC2CCCCC2)c(C(=O)O)c(C)n1Cc1ccccc1F | 88% |
| NNc1nc(N2CCOCC2)nc(N2CCOCC2)n1 | 76% |
| Cc1ccc(-n2c(=O)c3oc4ccccc4c3n(CC(=O)Nc3ccccc3)c2=O)cc1C | 54% |
| Cc1ccc(-c2nc(C)c(CCNS(=O)(=O)c3ccc(F)c(C(F)(F)F)c3)s2)cc1 | -4% (active) |
| Cc1ccccc1CCNC(=O)c1ccc2c(c1)nc1n2CCOC1 | 84% |
| CC(C)(C)c1ccc(C(=O)NNc2ncnc3c2cnn3-c2ccccc2)cc1 | 115% |
| CC(C)COc1ccc(C(=O)NCC2OCCc3ccccc32)cc1 (configuration not stated) | 51% |
| O=C(NCCN1CCCCC1)Nc1c[nH]c2c(Cl)cccc2c1=O | 102% |
| CCCOc1ccc(CC2C(=O)Nc3ccc(Br)cc32)cc1 (configuration not stated) | 0% (active) |
| CCc1ccc(Cc2cnc(NC(=O)c3ccc4c(c3)CC(c3ccccc3)OC4=O)s2)cc1 (configuration not stated) | 51% |
| CCN(CC)C(=O)c1sc(NC(=O)C2c3ccccc3Oc3ccccc32)c(C(=O)OC(C)C)c1C | 30% (active) |
| CC(C)(C)OC(=O)N1CCC(c2c(C(=O)NCCN3CCc4ccccc4C3)cnn2-c2ccc(F)cc2)CC1 | 68% |
| Cc1ccc2nc3sc(C(=O)Nc4ccc(F)cc4)cc3cc2c1 | 37% (active) |
| O=C(NC1CCCC1)c1ccc(CSc2nc3cccnc3n2Cc2ccccc2)cc1 | 95% |
| Cc1ccc(C)c(N2CCN(C(=O)c3cn(CC(C)C)c(=O)c4c3c3ccccc3n4C)CC2)c1 | 28% |
| Cc1cccc(NC(=O)CC2Nc3cccc4cccc(c34)NC2=O)c1 (configuration not stated) | 64% |
| O=C(Nc1cccc(Cl)c1Cl)c1cc(S(=O)(=O)N2CCCCC2)ccc1F | 72% |
| Cc1ccc(NC(=O)C(C)Sc2nnc(C3CCCCC3)n2C)cc1 (configuration not stated) | 109% |
| Cc1ccc(Cl)cc1NC(=O)CN1C(=O)CSc2ccc(S(=O)(=O)N3CCCC3)cc21 | 97% |
| Cc1ccccc1C(=O)n1nc(-c2ccco2)nc1NCc1ccc(Cl)cc1 | 80% |
| CCc1nn(CCCC(=O)N2CCN(c3ccc(OC)cc3)CC2)c(=O)c2cc3occc3n12 | 87% |
| CCN1/C(=C2/SC(=S)N(N)C2=O)Sc2ccccc21 | 77% |

| Structure (SMILES) | survival |
| --- | --- |
| COC(=O)c1cc(-c2cocc2C=C(C#N)C#N)ccc1Cl | 84% |
| O=C(NCc1ccccc1)c1ccc2nc(CCc3ccccc3)oc2c1 | 0% (active) |
| Cc1cc(C)c2c(=O)c3c(oc2c1)C(=O)N(Cc1ccc(F)cc1)C3c1cccc(O)c1 (configuration not stated) | 52% (active) |
| COC(=O)CSc1nc(-c2ccc(F)cc2)cc(C(F)(F)F)n1 | 126% |
| O=C(Nc1ccccc1)c1ccncc1 | 97% |
| COc1ccc(OCC(=O)N2CCC(c3nc4ccccc4s3)CC2)cc1 | 68% |
| COc1cc(OC)c(NC(=O)Cn2cnc3nc4c(cc3c2=O)CCCC4)cc1Cl | -5% (active) |
| COc1ccc(NC(=O)C2=C(C)Nc3ncnn3C2c2ccc[nH]2)cc1 (configuration not stated) | 94% |
| Cc1cccc(Cn2nnc3c(=O)[nH]c(C4CCCN(C(=O)c5ccccc5Cl)C4)nc32)c1 (configuration not stated) | 71% |
| CC(=O)c1cccc(NC(=O)CCCSc2nc(-c3ccco3)cc(C(F)(F)F)n2)c1 | 31% (active) |
| COc1ccc(Cl)cc1C1CC(=O)Nc2cc3c(cc21)OCCO3 (configuration not stated) | 102% |
| CCOC(=O)c1ccccc1NC(=O)CCc1nc(-c2ccc(C)cc2)no1 | 58% |
| OCc1nc2ccccc2n1Cc1ccccc1Cl | 74% |
| COc1ccc(CCNc2oc(COc3ccc(Cl)cc3)nc2C#N)cc1OC | 74% |
| COc1cccc2cc(C(=O)Nc3ccc(N4CCNCC4)cc3)c(=O)oc12 | 99% |
| O=C1COc2ccccc2N1Cc1c(F)cccc1Cl | 79% |
| CCOc1cccc2sc(NC(=O)c3ccc(S(=O)(=O)N4CCc5ccccc54)cc3)nc12 | 71% |
| O=C(CCn1c(=O)c2cccn2c2cccnc21)N1CCN(c2ccc(F)cc2)CC1 | 88% |
| CCCOc1ccc(-c2cccc(NS(=O)(=O)c3cc(OC)ccc3OC)c2)nn1 | 99% |
| Cc1ccc(-c2nc(-c3cccs3)c(-c3cccs3)[nH]2)cc1 | 62% |
| Cc1ccccc1Cn1c(=O)n(CCC(=O)NCc2ccco2)c(=O)c2sccc21 | 106% |
| COc1ccc(CCNC(=O)c2cc(-c3ccc(C)c(C)c3)nc3ccccc23)cc1OC | 120% |
| COC(=O)c1c(SCC(=O)Nc2ccccc2OC)[nH]c2ccccc2c1=O | 55% |

| Structure (SMILES) | survival |
| --- | --- |
| O=c1oc2ccccc2cc1-c1cn2cc(Cc3ccc(Cl)cc3)sc2n1 | 84% |
| Cc1ccc(NC(=O)CSc2nc(C)c(Cc3ccccc3)c(=O)[nH]2)cc1C | 84% |
| COc1ccc(C2C=C(c3ccc(Cl)cc3)Nc3nc(-c4ccc(Cl)cc4)nn32)cc1 (configuration not stated) | 38% (active) |
| COCCNC(=O)C1CCN(S(=O)(=O)c2ccc3c(c2)CCCN3C(C)=O)CC1 | 85% |
| Cc1ccc(/C=C/c2onc(C)c2S(=O)(=O)N2CCC(C(=O)N3CCN(c4ccccc4F)CC3)CC2)cc1 | 116% |
| Cc1ccc(CNC(=O)Cn2cc(C(=O)c3ccc(F)cc3)c(=O)c3ccc(C)nc32)cc1 | 52% (active) |
| CCN(C(=O)c1nn(-c2ccc(OC)c(Cl)c2)c(=O)c2c1c1ccccc1n2C)c1cccc(C(F)(F)F)c1 | 75% |
| Cc1cc(NC(=O)OC2CCCC2)ccc1NC(=O)OC1CCCCC1 | 75% |
| COc1ccc(CCn2cc3c(c2-c2ccccc2Br)c(=O)n(C)c(=O)n3C)cc1OC | 67% |
| COc1cccc(NC(=O)Cn2c(=O)n(-c3cccc(OC)c3)c(=O)c3c4c(sc32)CCCC4)c1 | 107% |
| COC(=O)CNc1ccc(C)c(C)c1 | 67% |
| Cc1ccc(-c2cc(C(=O)N(Cc3ccc(C(C)(C)C)cc3)Cc3ccco3)no2)cc1 | 113% |
| O=C(Nc1ccc(-c2nc3cc(NC(=O)c4ccccc4F)ccc3o2)cc1)c1ccccc1F | 90% |
| Cc1ccc(NC(=O)c2c(NC(=O)c3ccc(F)cc3)sc3c2CCCC3)cc1C | 67% |
| CCCC(=O)Nc1ccc(-c2nc3ncccc3o2)cc1C | 69% |
| COc1ccc(-c2nc(SCC(=O)NCCc3ccc(OC)c(OC)c3)n[nH]2)cc1 | 88% |
| O=C(NCc1ccccc1)c1ccc2c(c1)nc1n2CCOC1 | 84% |
| COC(=O)CSc1nc2ccccc2s1 | 94% |
| CCN1CCOC(=O)C1CC(=O)Nc1cc(Cl)ccc1OC (configuration not stated) | 50% |
| Cc1cccc(NCc2nc3ccccc3n2CCOc2ccccc2C)c1 | 3% (active) |
| CC(C)NC(=O)CSc1nc(-c2ccco2)cc(C(F)(F)F)n1 | 64% |
| O=C(Nc1ccc(F)cc1F)C1CCCN1S(=O)(=O)c1cccc2nsnc12 (configuration not stated) | 94% |
| Fc1ccc(-c2nc(Nc3ccc(F)c(Cl)c3)nc3c2COc2ccccc2-3)cc1 | 55% |

Reference: PubChem BioAssay AID463173 (ICCB-Longwood Screening Facility, Harvard Medical School, 2010)
